According to publication PMC7862700, “An all-to-all approach to the identification of sequence-specific readers for epigenetic DNA modifications on cytosine”:

Columns and labels:
Test in all cases: DAPPL (digital affinity profiling via proximity ligation, sequencing); 10 mM Tris-HCl pH 7.5, 50 mM NaCl, 1 mM DTT, 4% glycerol, room temperature, 30 min; GST-TFs on glutathione beads, 16-mer random dsDNA library, 0.1% formaldehyde crosslink after washing; high values mean tight binding
Conditions in all cases: protein: recombinant; tags: N-terminal GST; dsDNA, one strand shown
ERF = target: T1, ERF (Homo sapiens, UniProt P50548 1-548)
T1 sequence: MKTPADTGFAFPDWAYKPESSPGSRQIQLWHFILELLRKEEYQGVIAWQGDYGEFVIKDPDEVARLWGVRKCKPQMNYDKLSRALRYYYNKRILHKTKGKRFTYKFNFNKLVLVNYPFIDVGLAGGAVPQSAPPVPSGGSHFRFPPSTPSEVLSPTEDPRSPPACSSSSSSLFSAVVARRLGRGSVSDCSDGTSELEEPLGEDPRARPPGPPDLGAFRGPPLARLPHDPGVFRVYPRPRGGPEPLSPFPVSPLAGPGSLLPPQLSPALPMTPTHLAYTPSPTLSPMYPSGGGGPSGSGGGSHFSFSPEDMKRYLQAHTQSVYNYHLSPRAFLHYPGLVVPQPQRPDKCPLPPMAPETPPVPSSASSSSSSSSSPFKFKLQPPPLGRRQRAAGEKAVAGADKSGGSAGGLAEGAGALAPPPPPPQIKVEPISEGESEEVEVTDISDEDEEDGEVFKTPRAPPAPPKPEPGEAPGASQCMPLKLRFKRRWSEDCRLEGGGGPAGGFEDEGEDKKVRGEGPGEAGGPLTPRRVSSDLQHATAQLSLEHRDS
Method in brief: (§1)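 Binding signal is given per hexamer as its read frequency for a factor divided by its frequency in the tag-only sample. GST-fused human transcription factors were expressed in yeast, captured on glutathione beads, barcoded with DNA and pooled with that sample, then incubated with 200 nmole of a 16-mer random double-stranded DNA library in Tris/NaCl/DTT/glycerol buffer for 30 min at room temperature. The pools were then washed, crosslinked, proximity-ligated, amplified by PCR and sequenced on an Illumina NextSeq500.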

ETV3L = target: T2, ETV3L (Homo sapiens, UniProt Q6ZN32 1-361)
T2 sequence: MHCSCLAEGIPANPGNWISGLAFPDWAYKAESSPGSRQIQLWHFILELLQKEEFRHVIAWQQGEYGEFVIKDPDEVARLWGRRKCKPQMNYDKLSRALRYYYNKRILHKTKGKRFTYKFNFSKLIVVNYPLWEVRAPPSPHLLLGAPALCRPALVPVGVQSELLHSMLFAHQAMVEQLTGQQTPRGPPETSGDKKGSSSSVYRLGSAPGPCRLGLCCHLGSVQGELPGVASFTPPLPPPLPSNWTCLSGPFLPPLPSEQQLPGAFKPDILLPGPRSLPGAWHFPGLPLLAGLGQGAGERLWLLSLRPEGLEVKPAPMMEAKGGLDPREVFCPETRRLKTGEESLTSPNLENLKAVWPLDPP
Method in brief: as §1

ETS2 = target: T3, ETS2 (Homo sapiens, UniProt P15036 1-469)
T3 sequence: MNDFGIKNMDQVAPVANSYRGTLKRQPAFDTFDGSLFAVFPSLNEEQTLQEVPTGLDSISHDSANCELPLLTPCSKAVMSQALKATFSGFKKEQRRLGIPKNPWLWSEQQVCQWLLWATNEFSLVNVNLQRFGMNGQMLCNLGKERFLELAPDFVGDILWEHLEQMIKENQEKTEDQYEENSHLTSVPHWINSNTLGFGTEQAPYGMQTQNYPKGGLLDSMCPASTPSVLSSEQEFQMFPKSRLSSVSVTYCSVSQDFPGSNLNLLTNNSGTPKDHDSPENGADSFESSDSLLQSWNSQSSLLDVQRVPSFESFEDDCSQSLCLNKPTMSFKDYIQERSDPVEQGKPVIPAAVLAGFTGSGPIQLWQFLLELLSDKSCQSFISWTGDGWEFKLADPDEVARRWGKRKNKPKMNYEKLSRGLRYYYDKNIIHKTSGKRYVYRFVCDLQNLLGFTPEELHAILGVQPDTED
Method in brief: as §1

SPDEF = target: T4, SPDEF (Homo sapiens, UniProt O95238 1-335)
T4 sequence: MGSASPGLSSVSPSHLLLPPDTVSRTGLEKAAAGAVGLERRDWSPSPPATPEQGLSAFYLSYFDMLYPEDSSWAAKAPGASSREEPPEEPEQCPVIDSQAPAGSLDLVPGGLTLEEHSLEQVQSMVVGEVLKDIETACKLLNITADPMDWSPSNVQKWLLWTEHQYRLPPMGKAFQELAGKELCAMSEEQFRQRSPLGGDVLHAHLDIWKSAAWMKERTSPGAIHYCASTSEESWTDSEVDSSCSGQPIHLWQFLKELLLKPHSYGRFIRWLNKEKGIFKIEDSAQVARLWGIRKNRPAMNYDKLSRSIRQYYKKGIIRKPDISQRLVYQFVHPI
Method in brief: as §1

ETV7 = target: T5, ETV7 (Homo sapiens, UniProt Q9Y603 1-341)
T5 sequence: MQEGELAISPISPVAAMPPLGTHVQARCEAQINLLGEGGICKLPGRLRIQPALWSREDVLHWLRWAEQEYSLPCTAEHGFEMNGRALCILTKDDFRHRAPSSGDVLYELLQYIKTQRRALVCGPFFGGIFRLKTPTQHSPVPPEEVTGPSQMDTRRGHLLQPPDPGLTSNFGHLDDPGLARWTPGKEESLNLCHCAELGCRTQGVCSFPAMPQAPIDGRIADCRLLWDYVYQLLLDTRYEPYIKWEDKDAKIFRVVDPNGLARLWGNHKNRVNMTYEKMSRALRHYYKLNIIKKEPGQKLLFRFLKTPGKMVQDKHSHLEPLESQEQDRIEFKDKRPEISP
Method in brief: as §1

ELF5 = target: T6, ELF5 (Homo sapiens, UniProt Q9UKW6-2 1-255)
T6 sequence: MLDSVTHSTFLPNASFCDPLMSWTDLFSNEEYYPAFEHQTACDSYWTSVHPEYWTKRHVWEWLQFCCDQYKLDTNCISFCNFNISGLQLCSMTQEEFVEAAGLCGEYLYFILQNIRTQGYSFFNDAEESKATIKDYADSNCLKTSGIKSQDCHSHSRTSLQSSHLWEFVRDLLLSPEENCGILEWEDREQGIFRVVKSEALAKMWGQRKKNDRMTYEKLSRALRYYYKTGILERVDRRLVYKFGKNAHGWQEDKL
Method in brief: as §1

ETV3 = target: T7, ETV3 (Homo sapiens, UniProt P41162-2 1-143)
T7 sequence: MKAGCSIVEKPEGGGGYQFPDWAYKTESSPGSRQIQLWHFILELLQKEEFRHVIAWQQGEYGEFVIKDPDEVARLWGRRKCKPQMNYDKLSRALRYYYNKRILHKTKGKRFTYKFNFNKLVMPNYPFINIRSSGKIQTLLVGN
Method in brief: as §1

ETV6 = ETV6 (Homo sapiens, UniProt P41212 1-452)
Method in brief: as §1

Sequence of ETV6 (P41212 whole entry): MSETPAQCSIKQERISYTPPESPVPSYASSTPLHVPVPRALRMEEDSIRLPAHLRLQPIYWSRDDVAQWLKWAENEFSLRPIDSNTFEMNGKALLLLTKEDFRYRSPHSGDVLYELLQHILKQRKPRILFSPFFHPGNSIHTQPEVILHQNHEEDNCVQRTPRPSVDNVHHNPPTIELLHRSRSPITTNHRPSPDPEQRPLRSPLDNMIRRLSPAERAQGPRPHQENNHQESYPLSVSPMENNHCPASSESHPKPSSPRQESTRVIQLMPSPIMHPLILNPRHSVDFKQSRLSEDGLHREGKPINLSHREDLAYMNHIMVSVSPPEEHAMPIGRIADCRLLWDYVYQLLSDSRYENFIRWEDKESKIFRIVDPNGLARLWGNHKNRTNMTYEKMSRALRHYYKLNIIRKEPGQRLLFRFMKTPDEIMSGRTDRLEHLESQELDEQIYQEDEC

| Sequence | binding signal (ERF) | binding signal (ETV3L) | binding signal (ETS2) | binding signal (SPDEF) | binding signal (ETV7) | binding signal (ELF5) | binding signal (ETV3) | binding signal (ETV6) |
| --- | --- | --- | --- | --- | --- | --- | --- | --- |
| TCCGCT | 2.12 fold enrichment (6-mer frequency, TF over GST control) | 2.23 fold enrichment (6-mer frequency, TF over GST control) | 2.32 fold enrichment (6-mer frequency, TF over GST control) | 2.51 fold enrichment (6-mer frequency, TF over GST control) | 2.07 fold enrichment (6-mer frequency, TF over GST control) | 2.58 fold enrichment (6-mer frequency, TF over GST control) | 2.44 fold enrichment (6-mer frequency, TF over GST control) | 2.44 fold enrichment (6-mer frequency, TF over GST control) |
| TAAGTT | 1.18 fold enrichment (6-mer frequency, TF over GST control) | 1.4 fold enrichment (6-mer frequency, TF over GST control) | 1.38 fold enrichment (6-mer frequency, TF over GST control) | 1.42 fold enrichment (6-mer frequency, TF over GST control) | 1.36 fold enrichment (6-mer frequency, TF over GST control) | 1.29 fold enrichment (6-mer frequency, TF over GST control) | 1.27 fold enrichment (6-mer frequency, TF over GST control) | 1.49 fold enrichment (6-mer frequency, TF over GST control) |
| AATATC | 1.46 fold enrichment (6-mer frequency, TF over GST control) | 1.48 fold enrichment (6-mer frequency, TF over GST control) | 1.55 fold enrichment (6-mer frequency, TF over GST control) | 1.78 fold enrichment (6-mer frequency, TF over GST control) | 1.52 fold enrichment (6-mer frequency, TF over GST control) | 1.82 fold enrichment (6-mer frequency, TF over GST control) | 1.6 fold enrichment (6-mer frequency, TF over GST control) | 1.57 fold enrichment (6-mer frequency, TF over GST control) |
| CCTCCT | 1.64 fold enrichment (6-mer frequency, TF over GST control) | 1.44 fold enrichment (6-mer frequency, TF over GST control) | 1.57 fold enrichment (6-mer frequency, TF over GST control) | 1.58 fold enrichment (6-mer frequency, TF over GST control) | 1.61 fold enrichment (6-mer frequency, TF over GST control) | 1.9 fold enrichment (6-mer frequency, TF over GST control) | 1.46 fold enrichment (6-mer frequency, TF over GST control) | 1.55 fold enrichment (6-mer frequency, TF over GST control) |
| TGTTCC | 1.75 fold enrichment (6-mer frequency, TF over GST control) | 1.62 fold enrichment (6-mer frequency, TF over GST control) | 1.75 fold enrichment (6-mer frequency, TF over GST control) | 2.03 fold enrichment (6-mer frequency, TF over GST control) | 1.68 fold enrichment (6-mer frequency, TF over GST control) | 2.3 fold enrichment (6-mer frequency, TF over GST control) | 1.85 fold enrichment (6-mer frequency, TF over GST control) | 1.69 fold enrichment (6-mer frequency, TF over GST control) |
| CTGCAT | 1.38 fold enrichment (6-mer frequency, TF over GST control) | 1.66 fold enrichment (6-mer frequency, TF over GST control) | 1.4 fold enrichment (6-mer frequency, TF over GST control) | 1.57 fold enrichment (6-mer frequency, TF over GST control) | 1.41 fold enrichment (6-mer frequency, TF over GST control) | 1.29 fold enrichment (6-mer frequency, TF over GST control) | 1.24 fold enrichment (6-mer frequency, TF over GST control) | 1.25 fold enrichment (6-mer frequency, TF over GST control) |
| AATCCC | 1.44 fold enrichment (6-mer frequency, TF over GST control) | 1.29 fold enrichment (6-mer frequency, TF over GST control) | 1.25 fold enrichment (6-mer frequency, TF over GST control) | 1.36 fold enrichment (6-mer frequency, TF over GST control) | 1.23 fold enrichment (6-mer frequency, TF over GST control) | 1.4 fold enrichment (6-mer frequency, TF over GST control) | 1.26 fold enrichment (6-mer frequency, TF over GST control) | 1.42 fold enrichment (6-mer frequency, TF over GST control) |
